ALDH1A1 inh = blocks purified human ALDH1A1 activity; actives 7.3% (n = 220,000); Purified ALDH1A1, NADH fluorescence, propionaldehyde substrate; Potency, µM (series often up to 75.3 µM), most hits filed as inhibitors
HTT aggregate = inhibitors of mutant huntingtin aggregate formation in PC12 cells | PC12 HttQ103-GFP aggregates, Acumen cytometry, 40 h | Potency, µM (highest dose often 46.1 µM), actives largely listed as inhibitors | actives 1.1% (n = 220,000) | AID 1688; active = well fitted curve in the direction sought with a large enough effect; inconclusive = small, poorly fitted or top-dose-only effect, or another doubt; inactive = no such curve, though single readings can be large; an effect the other way counts as inactive or inconclusive; note: nearly all actives have a fitted effect of over 60% in size
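PC12 cells stably carrying ecdysone-inducible HTT exon 1 Q103–GFP were induced with tebufenozide (100 nM final) and treated with library compounds in titration. GFP aggregates in lysates were counted by laser scanning cytometry.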
HTT cytoprotect = cytoprotection in Huntington HTT-Q103 PC12 cell model; PC12 HTT-Q103 induced, cytoprotection, ATP luminescence, 40 h; Potency, µM (doses to about 56.4 µM), hits mostly activators; actives 0.14% (n = 230,000); AID 1471; active = well fitted curve in the direction sought with a large enough effect; inconclusive = small, poorly fitted or top-dose-only effect, or another doubt; inactive = no such curve, though single readings can be large; an effect the other way counts as inactive or inconclusive; note: nearly all actives have a fitted effect of over 45% in size
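Compounds added alongside 100 nM tebufenozide, which induces toxic Q103 huntingtin exon 1-GFP in stable PC12 cells; surviving cells quantified by luminescent ATP measurement. Medium: phenol red-free DMEM, 5% equine and 5% calf serum.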
HPGD inh = inhibitors of human 15-hydroxyprostaglandin dehydrogenase (HPGD); actives 4.3% (n = 150,000); purified HPGD, NADH fluorescence kinetic, PGE2 substrate; Potency, µM, most hits filed as inhibitors
Target sequence (P15428 whole entry, looked up): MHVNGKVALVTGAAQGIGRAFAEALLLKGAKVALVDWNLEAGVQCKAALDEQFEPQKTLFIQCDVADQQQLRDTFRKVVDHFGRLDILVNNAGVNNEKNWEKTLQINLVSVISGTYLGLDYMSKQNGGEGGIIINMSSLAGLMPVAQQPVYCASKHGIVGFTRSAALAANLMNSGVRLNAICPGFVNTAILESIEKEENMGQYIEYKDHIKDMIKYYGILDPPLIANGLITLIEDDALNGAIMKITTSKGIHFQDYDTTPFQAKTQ
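20 nM HPGD preincubated 15 min at room temperature with compound in 50 mM Tris-HCl pH 8, 0.01% Tween 20. Started with 1 mM NAD+ and 30 uM prostaglandin E2; NADH fluorescence (360/450 nm) read 5 times over 30-s intervals, last minus first.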
CBFb-RUNX1 inh = inhibitors of human CBF-beta and RUNX1 interaction; Q01196+Q13951; AlphaScreen CBFb-His/RUNX1-biotin binding, biochemical; Potency, µM (series often up to 59.8 µM), most hits filed as inhibitors; 230,000 tested, under 10 active; AID 1477; active = well fitted curve in the direction sought with a large enough effect; inconclusive = small, poorly fitted or top-dose-only effect, or another doubt; inactive = no such curve, though single readings can be large; an effect the other way counts as inactive or inconclusive
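His-tagged CBF-beta and biotinylated RUNX1 (30 nM each) were premixed 20 min at room temperature, exposed to compound for 15 min, then given nickel-chelate and streptavidin AlphaScreen beads (50 ng each). After 90 min, AlphaScreen signal was read.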
JMJD2E inh = blocks human JMJD2E demethylase activity. B2RXH2. JMJD2E catalytic domain, FDH-coupled NADH fluorescence (FDH is formaldehyde dehydrogenase). Potency, µM (top dose mostly 57.1 µM), usual class: inhibitors. actives 1.6% (n = 230,000); note: nearly all actives have a fitted effect of over 50% in size
Target sequence (B2RXH2 1-337 limits assumed): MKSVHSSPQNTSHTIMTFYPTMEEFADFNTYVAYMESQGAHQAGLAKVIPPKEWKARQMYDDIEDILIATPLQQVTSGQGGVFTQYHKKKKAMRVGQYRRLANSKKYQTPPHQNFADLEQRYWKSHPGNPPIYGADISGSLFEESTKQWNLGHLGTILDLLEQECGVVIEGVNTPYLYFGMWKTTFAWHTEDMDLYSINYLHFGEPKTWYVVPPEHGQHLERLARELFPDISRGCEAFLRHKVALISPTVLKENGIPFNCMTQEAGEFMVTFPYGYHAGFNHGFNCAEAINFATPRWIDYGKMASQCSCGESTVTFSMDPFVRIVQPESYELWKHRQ
Numbers stand for hits; i = inactive; ? = inconclusive; nt = no result shown; [ ] = another dose, or the depositor's remark. This is a sample that favours compounds with a hit; in the whole collection about 9.8% have one here. Unless noted, calls come from the whole dose curve; as a rule, active = well fitted inhibition curve with a large enough effect (not every such curve was filed as active); inconclusive = small, poorly fitted or top-dose-only effect, or another doubt; inactive = no such curve, though single readings can be large or run the other way.

SMILES	ALDH1A1 inh	HTT aggregate	HTT cytoprotect	HPGD inh	CBFb-RUNX1 inh	JMJD2E inh
COC(=O)NC(c1cccc(F)c1)[C@@]1(C(=O)OC)CCCC1=O (some centres undefined)	i[13.5 µM]	nt	?	nt	i[13.1 µM]	nt
Cn1nnnc1SCCNCc1cc(Cl)ccc1OCc1ccccc1	13µM	25µM	i[10 µM]	i	?	?
CCOc1ccccc1CN1C(=O)NC(C)(c2ccccc2)C1=O (centres undefined)	?	i[9.22 µM]	i	i	i	i
Cc1cccc(CCNC(=O)C2CCC(CNc3c(N4CCCC4)c(=O)c3=O)CC2)c1 (centres undefined)	?	i	i	13µM	i	i
CCn1cc(C(=O)O)c(=O)c2cc(F)c(N3CCN[C@@H](C)C3)c(F)c21	?	i	i	?	i	?
C=CCN(CC=C)Cc1c(C)[nH]c2ccc(C(=O)OCC)cc2c1=O	?	i	i	?	i	?
C=CCn1c(CC#N)nnc1N1CCOCC1	8.9µM	i	i	i	i	i
C#CCN(C)CCCOc1ccc(Cl)cc1Cl	i	i	?	14.1µM	i	?
COc1ccc(Br)cc1-c1noc(-c2ccccc2F)n1	i	4µM	i	i	i	i
Cc1ccccc1-n1c(C)cc(/C=C(\C#N)C(=O)NCC2CCCO2)c1C (centres undefined)	14µM	i	i[10 µM]	i	i	i
COc1ccc(S(=O)(=O)N2CCCCC2)cc1	i	i	i	i	i	i
C[C@@H](N1CCOCC1)[C@@](O)(c1ccccc1)c1ccccn1	i[13.5 µM]	nt	i[10 µM]	i	nt	nt
O=C(CCn1cccc1)NC1CCCc2ccccc21 (centres undefined)	i	i	i	i	i	i
S=C(NCC1CCCO1)Nc1ccc(Cl)cc1 (centres undefined)	i	i	i[0.074 µM]	i	i	i
CCOC(=O)c1c(NC(=O)CSc2nnc(-c3ccco3)o2)sc(C)c1C	8.9µM	i	i	i	i	i
O=C(OCn1ncc(Br)c(Br)c1=O)c1c(F)cccc1F	0.501µM	?	i	28.2µM	i	i
O=C(C=C1SCCS1)/C=C/c1ccco1	i	i	i	i	i	i
COc1ccc(Sc2nc3ccccc3n3c(C(F)(F)F)nnc23)cc1	i	i	i	?	i	i
O=C1CC(SC2=NCCS2)C(=O)N1c1ccc(Br)cc1 (centres undefined)	7.9µM	i	i[10 µM]	i	i	i
CSc1ccc(C(=S)N2CCN(C)CC2)cc1	32µM	i	i[10 µM]	28µM	i	i
O=C(O)c1ccc(CSc2nc(-c3ccc(Cl)cc3)cc(C(F)(F)F)n2)cc1	i	i	i	12.6µM	i	i
CN(C)c1ccc(CN(C(=O)c2ccco2)C2CCS(=O)(=O)C2)cc1 (centres undefined)	7.08µM	i	i[0.074 µM]	i	i	i
CN(C)c1cc(-c2ccc(Br)cc2)oc(=O)c1Cl	nt	i[9.22 µM]	i[10 µM]	nt	i	i
CCC[C@H](N[C@@H](C)C(=O)N1[C@@H]2CCCC[C@H]2C[C@H]1C(=O)O)C(=O)OCC	i	nt	nt	i	i	nt
C=CCN(c1ccc(C(=O)N2CCCC2)cc1)S(C)(=O)=O	i	i	i[10 µM]	20µM	i	i
SMILES	ALDH1A1 inh	HTT aggregate	HTT cytoprotect	HPGD inh	CBFb-RUNX1 inh	JMJD2E inh
COc1ccc(-c2cc([C@H](O)[C@@H]3CCCCN3)c3ccccc3n2)cc1	nt	nt	i[10 µM]	nt	nt	nt
CCOc1cc(C=C2C(=O)c3ccccc3C2=O)ccc1OCC(=O)Nc1ccc(C)cc1	15µM	i	i[10 µM]	nt	i	i
Cc1ccc(C2OCC3(CO)COC(c4ccc(C)cc4)N23)cc1 (centres undefined)	4.5µM	i	i	i	i	i
COc1ccc2c(c1)O[C@@H]1c3ccc(OC)cc3OCC21 (some centres undefined)	i	nt	i	i	i	i
O=C(c1ccc(Cl)cc1Cl)c1ncc(C(F)(F)F)cc1Cl	i	i	i	i	i	i
CC(C)(C)c1cnnn1-c1cccc([N+](=O)[O-])c1	i	i[9.22 µM]	i[10 µM]	nt	i	i
O=c1c2c3c(sc2n(CCN2CCOCC2)c(=O)n1Cc1ccco1)CCCCC3	7.94µM	?	i	i	i	i
COc1ccc(OC)c2[nH]c(=O)c(CCNC(=O)c3cccs3)cc12	?	i[9.22 µM]	i	nt	i	i
COc1cc2c(=O)n(Cc3ccco3)c(=O)n(CC(=O)c3cccc(Br)c3)c2cc1OC	1.12µM	i	i	i	i	i
O=C(c1ccccc1)c1ccccc1NC(=O)C1CCCN1Cc1ccccc1 (centres undefined)	nt	i[9.22 µM]	i[10 µM]	nt	i	i
Cc1cc(C)c(-n2nnnc2SCC(=O)c2cccs2)c(C)c1	nt	i[9.22 µM]	i[10 µM]	nt	i	i
COc1ccc(Cc2nnc(NC(=O)Cn3cnc4c3c(=O)n(C)c(=O)n4C)s2)cc1OC	?	?	i	14.1µM	i	i
CC1=NN(c2ccccc2)C(=O)/C1=C\c1c(C)[nH]n(-c2ccccc2)c1=O	i	i	i	i	i	i
Brc1ccc(-c2ncc3ccccn23)cc1	nt	i[9.22 µM]	i[10 µM]	nt	i	?
COc1cc(OC)cc(C(=O)N2CCN(Cc3ccccc3C(F)(F)F)CC2)c1	14µM	i	i	nt	i	i
CCOc1ccc(Nc2nc(NCC3CCCO3)c3ccccc3n2)cc1 (centres undefined)	?	14µM	i	nt	i	i
Cc1ccc(NC(=O)CCC(=O)NNC(=O)c2ccccc2)c(C)c1	i	i[9.22 µM]	i[10 µM]	nt	i	i
COc1ccc(-n2cnnc2SCC(=O)Nc2cc(C)on2)cc1	i	i	i	nt	i	i
O=C(Oc1ccc2c(c1)OCO2)c1ccc(F)cc1Cl	i	i[9.22 µM]	i[10 µM]	?	i	i
Cc1nn(Cc2ccccc2)c(Cl)c1C(=O)OC(C)C#N (centres undefined)	22µM	i	i	nt	i	i
COC(CNC(=O)c1ccc(N2CCc3ccccc32)c([N+](=O)[O-])c1)OC	?	11µM	i[10 µM]	i	i	i
Cc1cccnc1CN1CCN(Cc2nc(Cc3cccc(F)c3)no2)CC1	i	i	i	nt	i	i
COc1ccc(/C=C(\C#N)C(=O)Nc2ccc3[nH]c(=O)[nH]c3c2)cc1	nt	i[9.22 µM]	i[10 µM]	nt	i	?
Cc1ccc(S(=O)(=O)Nc2cc(C)nn2-c2ccccc2)cc1	25µM	i	i	i	i	i
O=C1C=C(c2ccccc2)C[C@H](c2cccs2)[C@H]1n1nnc([N+](=O)[O-])n1	10µM	?	i[10 µM]	i	?	?
O=C(CSc1nnc(Nc2ccccc2F)s1)Nc1cccc(S(=O)(=O)N2CCCCC2)c1	22µM	i	i[10 µM]	i	i	i
O=C(COc1ccc(Cl)cc1Cl)Nc1ccc(Cl)cn1	i	i	i	8.91µM	i	i
COc1ccc2cc3c(N)nn(C(=O)c4ccc(Cl)c([N+](=O)[O-])c4)c3nc2c1	i	2.82µM	i[10 µM]	i	?	i
CCSC1=N/C(=C\c2ccc(OC)cc2)C(=O)N1	9.5µM	i	i[0.074 µM]	?	i	i

Screening results: PubChem BioAssay, National Center for Advancing Translational Sciences (NCATS)
